Results on 38 compounds are retold here after PubChem BioAssay AID2158 (National Center for Advancing Translational Sciences (NCATS), 2009).

“And” between values parts separate entries of the source, which are not always exact repeats. Equal values may be shown once. Results filed as inconclusive are left out. Values without a mark were called inactive. The source made the active and inactive calls. The call rests on the fitted dose curve; in most records, active means well fitted inhibition curve with a large enough effect; inconclusive means small, poorly fitted or top-dose-only effect; inactive means no such curve, though single readings can be large or run the other way.
Potency means the concentration at half of the fitted maximal effect.

In this assay the target is Cruzipain (Trypanosoma cruzi) (UniProt P25779). The experiment in a line: Confirmation qHTS Assay for Inhibitors of Cruzain. Further: nearly all actives have a fitted effect of over 40% in size.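 On activity change, negative = inhibition: plate controls were uninhibited enzyme control for no effect and buffer wells lacking enzyme for full effect.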 To be noted: purified cruzain, Z-FR-AMC fluorescence, 0.01% Triton. Summed up: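 Purified cruzain, 1.5 nM, pre-incubated 15 min at room temperature with compound in 100 mM sodium acetate pH 5.5, 5 mM DTT, 0.01% Triton X-100. Then 2 uM Z-FR-AMC added; AMC fluorescence (ex 360/em 450 nm) increase over 60 s gave reaction progress.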
Cruzipain (Trypanosoma cruzi), sequence (P25779 123-467 limits assumed): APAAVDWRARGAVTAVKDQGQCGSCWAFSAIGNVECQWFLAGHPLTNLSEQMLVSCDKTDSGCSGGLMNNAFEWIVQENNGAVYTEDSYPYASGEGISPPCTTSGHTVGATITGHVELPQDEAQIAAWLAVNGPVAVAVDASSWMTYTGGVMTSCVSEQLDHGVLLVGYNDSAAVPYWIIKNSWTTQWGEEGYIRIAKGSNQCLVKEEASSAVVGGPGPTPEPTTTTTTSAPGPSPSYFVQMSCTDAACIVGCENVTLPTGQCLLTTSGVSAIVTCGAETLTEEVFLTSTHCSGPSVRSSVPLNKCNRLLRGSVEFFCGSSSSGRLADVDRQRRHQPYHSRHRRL
In the case of `Cc1ccc(C(=O)COC(=O)CNC(=O)COc2ccccc2C)cc1C`, the Potency was 14.1 µM (active).

Regarding `CC(C)CC(OC(=O)CNC(=O)c1ccccc1)C(=O)Nc1cc(C(F)(F)F)ccc1Cl` (stereo not drawn), the Potency was 7.94 µM (active).

Regarding `O=C(CNC(=O)c1ccc(Cl)cc1Cl)OC(C(=O)Nc1cc(C(F)(F)F)ccc1Cl)c1ccccc1` (stereo not drawn), the Potency was 7.08 µM (active).

As to `Cn1nc(-c2ccncc2)nc2c(=O)n(C)c(=O)nc1-2`, the Potency is 0.891 µM (active).

Turning to `O=C(CNC(=O)c1ccccc1)OCC(=O)c1ccc2ccccc2c1`, the Potency is 15.8 µM (active).

For the compound `N#Cc1nc(Nc2cccc(Cl)c2)nc(NC2CCCC2)n1`, the Potency is 0.0794 µM (active).

`O=C(CNC(=O)C1CCCCC1)OCC(=O)c1ccc([N+](=O)[O-])cc1`: the Potency was 2.82 µM (active).

With `N#Cc1nc(Nc2cc(F)cc(F)c2)nc(NC2CCCC2)n1`, the Potency is 0.0631 µM (active).

For the compound `O=C(Nc1nc(-c2ccc(S(=O)(=O)N3CCCCCC3)cc2)cs1)c1cccs1`, the activity change, negative = inhibition is -3.12%.

As for `C=CCn1c(SCC(=O)Nc2cc3oc4ccccc4c3cc2OC)nnc1-c1cnccn1`, the activity change, negative = inhibition was -11.8%.

Regarding `COc1cc(C(=O)COC(=O)CNC(=O)C2CCCCC2)cc(OC)c1OC`, the Potency is 7.94 µM (active).

As to `Cc1oc(=O)c(NC(=O)c2ccc(Cl)cc2)cc1C(=O)c1ccccc1`, the activity change, negative = inhibition was -10.8%.

Regarding `O=C(NCc1nnc(-c2cc3ccccc3[nH]2)s1)c1ccccc1`, the activity change, negative = inhibition was 1%.

For the compound `O=C(CNC(=O)C1CCCCC1)OC(C(=O)Nc1cc(C(F)(F)F)ccc1Cl)c1ccccc1` (stereo not drawn), the Potency was 5.01 µM (active).

In the case of `N#Cc1ccc(C(=O)NCC(=O)OC(C(=O)Nc2cc(C(F)(F)F)ccc2Cl)c2ccccc2)cc1` (stereo not drawn), the Potency was 12.6 µM (active).

For `CNc1oc(Cc2ccccc2)nc1S(=O)(=O)c1ccc(Cl)cc1`, the Potency is 25.1 µM (active).

Turning to `Cc1ccc2[nH]c(=O)c(CN(CCO)Cc3nnnn3Cc3ccco3)cc2c1`, the activity change, negative = inhibition was -3.64%.

Consider `C/C(CC(=O)Nc1cc(Cl)ccc1Cl)=N\NC(N)=S`, for which the Potency was 1.12 µM (active).

For `Cc1cccc(OCCCn2c(CCNC(=O)C3CCCCC3)nc3ccccc32)c1`, the Potency is 794 nM (active) and 708 nM (active).

Take `O=C(Nc1ccc(N2CCCC2)cc1)c1ccc(Br)o1`: the activity change, negative = inhibition is -25%.

For the compound `Cn1c(=O)c2c(-c3ccccc3)n(-n3cnnc3)cc2n(C)c1=O`, the Potency was 22.4 µM (active).

With `CCc1ccc(OCCn2c(CCNC(=O)C3CCCCC3)nc3ccccc32)cc1`, the Potency is 2.24 µM (active).

`Cc1ccc2cc(CN(Cc3ccco3)Cc3nnnn3Cc3ccco3)c(=O)[nH]c2c1`: the activity change, negative = inhibition is -10.1%.

For the compound `N#Cc1nc(Nc2cc(F)cc(F)c2)c2ncn(CC(F)F)c2n1`, the Potency was 0.01 µM (active).

On to `O=c1cc(-c2ccccc2Cl)oc2c(NS(=O)(=O)c3cc(Cl)cc(Cl)c3O)ccc(O)c12`, for which the Potency is 7.08 µM (active).

Turning to `Cc1ccccc1OCC(=O)NCC(=O)OCC(=O)c1ccc([N+](=O)[O-])cc1`, the Potency is 35.5 µM (active).

As to `N#Cc1nc(N2CCCCC2)nc(N(c2ccccc2)c2ccccc2)n1`, the Potency was 2.24 µM (active).

For `Cc1ccc(S(=O)(=O)N[C@@H](Cc2ccccc2)C(=O)CCl)cc1`, the Potency was 14.1 µM (active) and 28.2 µM (active).

Consider `CCNC(=O)c1ccc2nc(-c3ccccc3)c(-c3ccccc3)nc2c1`, for which the activity change, negative = inhibition was -14.3%.

For `CCc1ccc(NC(=O)Cn2c(SCc3ccc(C)cc3)nc3ccncc32)cc1`, the activity change, negative = inhibition is -7.51%.

For the compound `CCC(C(=O)NC1CCCCC1)n1c(SCc2cccc(F)c2)nc2ccncc21` (stereo not drawn), the Potency is 6.31 µM (active).

On to `NNC(=O)C(C(=O)OCc1ccccc1)c1ccccc1` (stereo not drawn), for which the activity change, negative = inhibition is -1.2%.

On to `Cc1cccc2cc(CN(Cc3ccccc3)Cc3nnnn3Cc3ccccc3)c(=O)[nH]c12`, for which the activity change, negative = inhibition was -11.7%.

Take `CCN(Cc1ccccc1)c1nc2c(S(=O)(=O)c3ccccc3)nnn2c2ccc(Cl)cc12`: the activity change, negative = inhibition was -6.48%.

Take `COc1ccccc1CCNC(=O)CNC(=O)c1ccc2ccccc2c1`: the activity change, negative = inhibition was -7.19%.

In the case of `CC(C)(C)OC(=O)CC(=O)NNC(=O)c1cc2ccccc2[nH]1`, the activity change, negative = inhibition was -2.89%.

With `O=C(CNC(=O)C1CCCCC1)OCC(=O)c1ccc(Br)cc1`, the Potency is 2.24 µM (active).

In the case of `N#Cc1nc(NCCCO)nc(Nc2ccccc2)n1`, the Potency is 2.24 µM (active).
